The source of these data is PubChem BioAssay (NCI).

Structures are written as SMILES. About 79,000 compounds went through this panel and 15% of them were active in at least one assay; those are over-represented in the sample as a whole. Values without a mark were called inactive. Active and inactive are the calls of the source. Cut-off read from the data, not from the text of the source: active = growth inhibition above about 70%; inactive = the rest.

This assay can be described thus: NCI Yeast Anticancer Drug Screen. Data for the mlh1 rad18 strain (AID 175). To be noted: S. cerevisiae mlh1 rad18 strain growth inhibition; at 50.0 µM; stronger effect = higher value. An outline of the steps:
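In this whole-cell yeast screen, a strain with altered DNA damage repair is challenged with compound, and its growth is measured against matched vehicle-treated controls.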
With `CCCCOB1OC(c2ccccc2)(c2ccccc2)c2ccccc2C(c2ccccc2)(c2ccccc2)O1`, the growth inhibition is 22.6%.

As to `O=S(=O)(Cc1c[nH]c2ccccc12)c1ccccc1`, the growth inhibition was 37.6%.

As to `C=CCSC(=S)NC`, the growth inhibition was 8.4%.

Regarding `CC(=O)Nc1ccc(S(=O)(=O)NCCC(=O)O)cc1`, the growth inhibition was 21.8%.

For `Cc1nc2c3c4c(sc3nc(C)n2n1)CCCC4`, the growth inhibition is 12%.

`C=C1C(=O)OC2(C)CCC1CC1OC1(C)CC/C=C(\C)CCC2OC(C)=O` (stereo not given): the growth inhibition was 7.85%.

Consider `OCC1(CO)CCCO1`, for which the growth inhibition was 2.55%.

As to `CC(=O)C(C(=O)NCc1ccccc1)C(c1ccc2c(c1)OCO2)C(C(C)=O)C(=O)NCc1ccccc1` (stereo not given), the growth inhibition is 0.45%.

On to `OCCCN1CCN(CCO)CC1`, for which the growth inhibition is -2.25%.

Regarding `COC(=O)C1OC(O[C@H]2CC[C@]3(C)[C@H]4CC=C5[C@@H]6CC(C)(C)CC[C@]6(C(=O)OC6OCC(O)C(O)C6OC6OC(C)C(OC7OCC(OC8OCC(O)C(O)C8O)C(O)C7O)C(O)C6O)[C@H](O)C[C@@]5(C)[C@]4(C)CC[C@H]3C2(C)C)C(O)C(O)C1O` (stereo not given in full), the growth inhibition was 32.2%.

For `C/C(CCc1ccccc1Br)=N/NC(N)=O`, the growth inhibition was -11.3%.

On to `Cc1cc(C)c2nc3c(c(C(O)C4CCCCN4)c2c1)CC/C3=C\c1ccc(Cl)cc1` (stereo not given), for which the growth inhibition is -4.75%.

As to `O=C(NC(=O)C1CCC(=O)N1Cc1ccccc1)NC1CCC(=O)N1Cc1ccccc1` (stereo not given), the growth inhibition was 17.2%.

As for `O=C(O)c1cc(Br)cc([N+](=O)[O-])c1`, the growth inhibition was 21.1%.

In the case of `CC(=O)CC(=O)C(F)(F)F`, the growth inhibition is 4.75%.

As for `N#CC(C#N)=C(N)/C(C#N)=C/c1ccc(O)c(O)c1`, the growth inhibition was 6.85%.

For `C/C(O)=C(\C=N\C(=S)N=Nc1c(O)[nH]c2ccccc12)C(=O)Nc1ccccc1C`, the growth inhibition is 62%.

On to `CC(C)(C)NC(NC(C)(C)C)=C(/C=C(/Cl)[N+](=O)[O-])[N+](=O)[O-]`, for which the growth inhibition was 15.1%.

For the compound `C1CCC(c2nn[nH]n2)CC1`, the growth inhibition is 1%.

Regarding `NC(=NC1CCCCC1)/N=C(/N)Nc1ccc(Cl)cc1`, the growth inhibition is 14.4%.

As for `C#CCN(C(=O)C(F)(F)F)C(/C=C\C(=O)OC)(C(=O)OCC)C(=O)OCC`, the growth inhibition was -2.55%.

For `c1ccc(-c2oc3ccccc3c2-c2ccc(OCCN3CCCC3)cc2)cc1`, the growth inhibition was 99.5% (active).

As for `NC(=O)C(=CNC(=S)Nc1ccc(S(=O)(=O)Nc2ccccn2)cc1)C(N)=O`, the growth inhibition was -26.8%.

Take `O=C1c2ccccc2C(=O)N1/N=N/N1C(=O)c2ccccc2C1=O`: the growth inhibition is 97% (active).

As to `CN1CCCC(CO)C1` (stereo not given), the growth inhibition is -5.3%.

Consider `CCCC(=O)Oc1cc(C)ccc1C(C)(C)C`, for which the growth inhibition was -42%.

Turning to `COc1cc(CCCCC(=O)O)ccc1OC(=O)c1ccccc1`, the growth inhibition was -5.1%.

As to `O=[N+]([O-])c1nccn1CCCNc1c2ccccc2nc2ccccc12`, the growth inhibition was 17.9%.

With `C(=N\c1nnc2ccccn12)/c1ccccc1`, the growth inhibition is -28.3%.

As to `NC(Cc1cccc2ccccc12)C(=O)O` (stereo not given), the growth inhibition was 5.5%.

With `Clc1cc(/C=C/c2ccccc2)c2ccccc2n1`, the growth inhibition was 22.3%.

For `CCN(CC)CCn1ncc2ccc3c(c(=O)c4cccnc4n3CCN(CC)CC)c21`, the growth inhibition was 10.9%.

For the compound `O=c1c2n[nH]nc2nc2n1CC(c1ccccc1)S2` (stereo not given), the growth inhibition was -20.9%.

`O=C(OCc1ccccc1)C1CC1` (tested in a mixture with another compound): the growth inhibition was 25.2%.

Take `Cc1nn(C(=O)c2ccncc2)c2c1C(c1ccccc1[N+](=O)[O-])SC(N)=N2` (stereo not given): the growth inhibition was 18.9%.

On to `C=CNC(=S)n1nc(-c2ccccc2NC(=O)C(F)(F)F)c(=O)n(C(=S)NC=C)c1=S`, for which the growth inhibition is 24.9%.

Turning to `O=c1c(O)c(-c2ccc(O)cc2O)oc2cc(O)cc(O)c12`, the growth inhibition is -26.8%.

Regarding `O=C(O)CN1CCCCC1`, the growth inhibition is -6.65%.

For `O=c1c(=[n+]2ccc(=C([O-])c3ccccc3)cc2)/c(=N/S(=O)(=O)c2ccccc2)c(=O)c2ccccc12`, the growth inhibition was 26.4%.

Regarding `N#Cc1cc(Cl)ccc1N=Cc1c(Cl)cccc1Cl`, the growth inhibition was 12.8%.
